Data on 23 compounds can be found in PubChem BioAssay (EPA / NIEHS).

Active and inactive are the calls of the source. The calls were made as follows: active = hit-call score of the fitted dose curve at least 0.9, where 1 is the maximum; inactive = score below 0.9.

The nature of experiment [1]: ATG_PBREM_CIS: Attagene CIS-FACTORIAL HepG2 Assay for human Phenobarbital-responsive Enhancer Module (PBREM) (AID 2282955). As to conditions: HepG2 PBREM cis-reporter, Attagene multiplexed transcription; actives raise or lower the signal. In outline:
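HepG2 cells transiently transfected with multiple cis-regulated reporter units measure endogenous transcription factor activity; 24 h compound exposure. Reporter mRNA quantified by RT-PCR, fluorescent labelling, HpaI digestion and capillary electrophoresis; bidirectional fit versus DMSO.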

In experiment [2] the target is Paired box protein Pax-6 (Homo sapiens) (UniProt P26367). Nature of the experiment: ATG_Pax6_CIS: Attagene CIS-FACTORIAL HepG2 Assay for human Paired Box 6 (PAX6) (AID 2282956). As to conditions: HepG2 CIS-FACTORIAL PAX6 reporter transcription, RNA readout; actives raise or lower the signal. In outline:
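Transient MRTU transfection of HepG2 → compound exposure 24 h → TriZol RNA, oligo(dT) RT → PCR, 6-FAM primer extension, HpaI cut → capillary electrophoresis; activity fitted both directions against DMSO.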

A short description of experiment [3]: ATG_PXRE_CIS: Attagene CIS-FACTORIAL HepG2 Assay for human Pregnane X Receptor Element (PXRE) (AID 2282957). Conditions: HepG2 Attagene CIS-FACTORIAL PXRE reporter, mRNA; actives raise or lower the signal. In outline: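 HepG2 cells transiently transfected with cis-regulated multiple reporter transcription units; endogenous factor activity measured as reporter mRNA 24 h after dosing. RT-PCR, fluorescent primer extension, HpaI digestion, capillary electrophoresis; bidirectional fit versus DMSO baseline.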

The nature of experiment [4]: ATG_PPRE_CIS: Attagene CIS-FACTORIAL HepG2 Assay for human Peroxisome Proliferator-activated Response Element (PPRE) (AID 2282958). Conditions: HepG2 PPRE cis-element reporter, Attagene transcription factor profiling; actives raise or lower the signal. In outline: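 HepG2 cells are transiently transfected with multiplexed cis-promoter reporter units to report endogenous PPAR activity. After 24 h dosing, reporter mRNA is read by RT-PCR and capillary electrophoresis. Fitting is bidirectional against DMSO.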

A short description of experiment [5]: ATG_RORE_CIS: Attagene CIS-FACTORIAL HepG2 Assay for human RAR-related Orphan Receptor Element (RORE) (AID 2282959). Conditions: HepG2 Attagene cis-factorial RORE reporter, mRNA; actives raise or lower the signal. In outline: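 HepG2 cells carrying transiently transfected cis-regulated reporter units; RORE-driven reporter mRNA quantified 24 h post-dosing by RT-PCR, 6-FAM primer extension, HpaI digestion and capillary electrophoresis. Bidirectional fit versus DMSO.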

Experiment [6] can be described thus: ATG_Sox_CIS: Attagene CIS-FACTORIAL HepG2 Assay for human SRY-box transcription factor (SOX) (AID 2282960). Conditions: HepG2 Attagene cis-factorial SOX reporter, mRNA; actives raise or lower the signal. In outline:
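HepG2 cells transiently transfected with multiple cis-regulated reporter units, then dosed for 24 h. Reporter mRNA quantified by RT-PCR, fluorescent labelling, HpaI digestion and capillary electrophoresis; bidirectional fit versus DMSO.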

Experiment [7] has as its target Transcription factor Sp1 (Homo sapiens) (UniProt P08047). Nature of the experiment: ATG_Sp1_CIS: Attagene CIS-FACTORIAL HepG2 Assay for human Specificity Protein 1 (Sp1) (AID 2282961). As to conditions: HepG2 Sp1 cis-reporter transcription, actives raise or lower the signal. The method in brief: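 HepG2 cells transiently transfected with multiplexed cis-regulated reporter constructs, chemical exposure 24 h. Reporter mRNA quantified by RT-PCR with capillary electrophoresis; bidirectional fit relative to DMSO.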

A short description of experiment [8]: ATG_SREBP_CIS: Attagene CIS-FACTORIAL HepG2 Assay for human Sterol Regulatory Element Binding (SREBP) (AID 2282962). As to conditions: HepG2 Attagene cis-factorial SREBP reporter, mRNA; actives raise or lower the signal. In outline:
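Transfected HepG2 (cis-regulated reporter library, endogenous TFs) → compound 24 h → total RNA → oligo(dT) RT → reporter-specific PCR → FAM primer extension, HpaI cut → CE fluorescence. Fit bidirectional vs DMSO.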

Experiment [9] concerns the target Signal transducer and activator of transcription 3 (Homo sapiens) (UniProt P40763). Put plainly: ATG_STAT3_CIS: Attagene CIS-FACTORIAL HepG2 Assay for human Signal Transducer and Activator of Transcription 3 (STAT3) (AID 2282963). As to conditions: HepG2, Attagene cis-factorial STAT3 reporter transcription; actives raise or lower the signal. In outline: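 Transcript-level reporter assay. HepG2 transient MRTU transfection, 24 h exposure, fluorescence detection after RT-PCR and CE; DMSO baseline.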

The nature of experiment [10]: ATG_TA_CIS: Attagene CIS-FACTORIAL HepG2 Assay for human TA Basal Promoter (AID 2282964). As to conditions: HepG2 Attagene CIS-factorial TA basal promoter reporter; actives raise or lower the signal. The method in brief:
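Background internal-marker endpoint from a 52-component HepG2 cis-reporter panel. Cells treated 24 h; reporter transcripts quantified via RT-PCR and CE fluorescence against DMSO baseline.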

Chain of Paired box protein Pax-6 (Homo sapiens) (P26367 whole entry, looked up): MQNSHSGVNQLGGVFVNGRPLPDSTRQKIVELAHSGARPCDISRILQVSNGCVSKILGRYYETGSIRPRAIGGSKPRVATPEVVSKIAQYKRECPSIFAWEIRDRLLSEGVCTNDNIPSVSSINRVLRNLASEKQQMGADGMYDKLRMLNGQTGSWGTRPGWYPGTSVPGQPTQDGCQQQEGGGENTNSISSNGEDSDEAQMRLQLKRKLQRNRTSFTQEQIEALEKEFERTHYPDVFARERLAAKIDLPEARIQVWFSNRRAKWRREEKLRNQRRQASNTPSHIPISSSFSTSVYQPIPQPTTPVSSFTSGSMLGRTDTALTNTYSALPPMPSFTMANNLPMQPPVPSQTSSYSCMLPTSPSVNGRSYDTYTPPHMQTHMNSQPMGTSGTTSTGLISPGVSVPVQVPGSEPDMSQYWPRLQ
Chain of Transcription factor Sp1 (Homo sapiens) (P08047 whole entry, looked up): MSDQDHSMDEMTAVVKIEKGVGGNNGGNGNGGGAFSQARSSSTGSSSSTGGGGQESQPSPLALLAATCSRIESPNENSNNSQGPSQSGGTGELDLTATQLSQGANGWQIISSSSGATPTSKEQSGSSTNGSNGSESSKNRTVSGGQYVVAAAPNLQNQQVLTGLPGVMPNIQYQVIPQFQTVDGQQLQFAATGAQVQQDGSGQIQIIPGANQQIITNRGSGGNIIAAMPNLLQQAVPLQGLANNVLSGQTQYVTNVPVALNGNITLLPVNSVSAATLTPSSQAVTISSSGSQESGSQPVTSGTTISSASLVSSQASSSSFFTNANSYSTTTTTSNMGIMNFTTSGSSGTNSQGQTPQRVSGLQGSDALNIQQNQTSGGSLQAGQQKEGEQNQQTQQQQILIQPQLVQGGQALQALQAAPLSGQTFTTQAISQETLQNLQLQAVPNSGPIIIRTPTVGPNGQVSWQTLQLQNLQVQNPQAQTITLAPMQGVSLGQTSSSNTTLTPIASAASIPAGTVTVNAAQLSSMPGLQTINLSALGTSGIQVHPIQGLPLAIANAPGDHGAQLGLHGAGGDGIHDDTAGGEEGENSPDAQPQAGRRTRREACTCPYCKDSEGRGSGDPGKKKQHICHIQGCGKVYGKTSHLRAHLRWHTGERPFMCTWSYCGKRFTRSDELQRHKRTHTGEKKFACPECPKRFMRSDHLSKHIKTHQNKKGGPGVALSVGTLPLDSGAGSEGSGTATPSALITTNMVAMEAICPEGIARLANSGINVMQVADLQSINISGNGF
Chain of Signal transducer and activator of transcription 3 (Homo sapiens) (P40763 whole entry, looked up): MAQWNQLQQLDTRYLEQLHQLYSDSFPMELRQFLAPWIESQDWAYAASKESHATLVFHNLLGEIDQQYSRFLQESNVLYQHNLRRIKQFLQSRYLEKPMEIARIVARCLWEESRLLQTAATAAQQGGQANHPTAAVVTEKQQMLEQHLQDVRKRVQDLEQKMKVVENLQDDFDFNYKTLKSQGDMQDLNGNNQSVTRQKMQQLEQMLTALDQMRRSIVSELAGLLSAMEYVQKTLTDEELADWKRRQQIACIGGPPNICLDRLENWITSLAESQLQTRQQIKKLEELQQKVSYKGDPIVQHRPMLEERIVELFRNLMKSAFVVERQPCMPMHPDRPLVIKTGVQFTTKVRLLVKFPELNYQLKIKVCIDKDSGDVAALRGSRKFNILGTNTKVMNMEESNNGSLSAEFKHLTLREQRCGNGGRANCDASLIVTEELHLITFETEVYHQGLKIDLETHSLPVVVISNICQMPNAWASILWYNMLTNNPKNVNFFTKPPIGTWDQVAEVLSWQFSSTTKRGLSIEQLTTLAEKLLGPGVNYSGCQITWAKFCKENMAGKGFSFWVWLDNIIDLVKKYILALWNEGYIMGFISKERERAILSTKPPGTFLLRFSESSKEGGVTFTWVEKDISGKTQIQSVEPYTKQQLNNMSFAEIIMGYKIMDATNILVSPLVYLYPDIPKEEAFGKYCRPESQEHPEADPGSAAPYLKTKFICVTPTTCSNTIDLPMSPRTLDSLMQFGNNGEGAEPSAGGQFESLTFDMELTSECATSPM

With `Nc1ccc(Oc2cccc(Oc3ccc(N)cc3)c2)cc1`, the result in experiment [1], in experiment [6] and in [7] was inactive. Further, the AC50 in [2] was 71 µM (active); in experiment [3] it was 25.7 µM (active); in experiment [4], 89.5 µM (active); in [5], 14.9 µM (active); in [8], 136 µM (active); in experiment [9], 173 µM (active). Further, in experiment [10], the AC50 was 26.8 µM (active).
Consider `O=C(Cl)C(F)(F)C(F)(F)C(F)(F)C(F)(F)C(F)(F)C(F)(F)C(F)(F)C(F)(F)F`, for which the outcome in experiment [1], in experiment [6], in experiment [7], in [8], in experiment [9] and in [10] was inactive. Also, the AC50 in experiment [2] was 54.1 µM (active); in experiment [3], 8.97 µM (active); in experiment [4], 33.4 µM (active); in [5], 44.5 µM (active).
Take `OCC(F)(F)C(F)(F)C(F)(F)C(F)F`: the outcome in [1], in [2], in experiment [3], in [4], in experiment [5] and in experiment [7] was inactive. Also, the compound was called inactive in experiment [8], in [9] and in experiment [10].
As for `CCc1c(Br)c(Br)c(Br)c(Br)c1Br`, the AC50 in experiment [1] is 23.7 µM (active); in experiment [3], 8.3 µM (active). Besides, the compound was classed as inactive in [2], in experiment [4], in experiment [5], in experiment [7], in [8] and in experiment [9]. In experiment [10], the compound was classed as inactive.
Take `O=C(O)C(F)(F)C(F)(F)C(F)(F)C(F)(F)F`: the result in experiment [1], in [2], in experiment [3], in experiment [4], in experiment [5] and in [7] was inactive. Besides, the call in experiment [8], in experiment [9] and in [10] was inactive.
Regarding `CCCCC(CC)COP(=O)(O)OCC(CC)CCCC` (stereo not drawn), the outcome in [1], in experiment [2], in experiment [6], in experiment [7], in experiment [8] and in experiment [9] was inactive. In experiment [10], the compound was called inactive. The half-maximal activity concentration (AC50) in experiment [3] was 9.1 µM (active); in experiment [4], 5.45 µM (active).
`O=C(O)C(F)(F)C(F)(F)F`: the outcome in experiment [1], in [2], in [3], in experiment [4], in experiment [5] and in [7] was inactive. Moreover, the outcome in experiment [8], in experiment [9] and in experiment [10] was inactive.
`CC(C)=CCCC(C)CCOC(=O)C(C)C` (stereo not drawn): the result in experiment [1], in experiment [2], in experiment [3], in experiment [4], in experiment [5] and in [7] was inactive. Also, the call in experiment [8], in experiment [9] and in experiment [10] was inactive.
As to `C=C(C)C(=O)OCC(F)(F)C(F)(F)C(F)(F)C(F)(F)C(F)(F)C(F)(F)C(F)(F)F`, the result in experiment [1], in experiment [2], in experiment [3], in experiment [4], in experiment [6] and in experiment [7] was inactive. Further, the call in [8], in experiment [9] and in experiment [10] was inactive.
Regarding `Cc1ccc(S(=O)(=O)OCC(F)(F)C(F)(F)C(F)(F)C(F)(F)C(F)(F)C(F)F)cc1`, the result in experiment [1], in experiment [2], in experiment [4], in experiment [5], in [7] and in experiment [8] was inactive. The result in experiment [9] and in experiment [10] was inactive. In addition, the AC50 in [3] is 1.95 µM (active).
With `CCCCCCS`, the result in experiment [1], in [2], in experiment [3], in experiment [4], in [5] and in experiment [7] was inactive. Besides, the result in [8], in [9] and in experiment [10] was inactive.
Turning to `CN(C)Cc1ccccc1O`, the outcome in [1], in experiment [2], in [3], in [4], in experiment [5] and in experiment [6] was inactive. The result in [7], in experiment [8] and in [9] was inactive. Besides, in [10], the half-maximal activity concentration (AC50) is 165 µM (active).
With `O=C(O)C=C(C(F)(F)F)C(F)(F)F`, the result in experiment [1], in experiment [2], in experiment [3], in experiment [4], in experiment [5] and in experiment [7] was inactive. Further, the result in experiment [8], in experiment [9] and in experiment [10] was inactive.
On to `FC(F)(F)C(F)(F)C(F)(F)C(F)(F)C(F)(F)C(F)(F)C(F)(F)Br`, for which the result in experiment [1], in experiment [2], in experiment [3], in [4], in experiment [5] and in experiment [6] was inactive. For the same compound, the result in experiment [7], in experiment [8], in experiment [9] and in experiment [10] was inactive.
In the case of `CC(C)(C)c1ccc(OC2CCCCC2O)cc1` (stereo not drawn), the AC50 was 26.1 µM (active) in experiment [1], 1.73 µM (active) in [3] and 26.5 µM (active) in [8]. The result in [2], in experiment [4], in experiment [5], in [6], in experiment [7] and in [9] was inactive. Moreover, in [10], the compound was called inactive.
For the compound `CC/C=C\CCOC(=O)c1ccccc1`, the outcome in [1], in [2], in [3], in [4], in experiment [6] and in [7] was inactive. For the same compound, the call in experiment [8], in experiment [9] and in experiment [10] was inactive.
Regarding `O=C(C=Cc1ccccc1)OCC=Cc1ccccc1`, the outcome in experiment [1], in experiment [2], in [4], in experiment [5], in [7] and in experiment [8] was inactive. For the same compound, the compound was called inactive in experiment [9] and in [10]. In addition, the AC50 in experiment [3] is 15.9 µM (active).
In the case of `FC1CC(F)(F)C(F)(F)C1(F)F` (stereo not drawn), the outcome in [1], in [2], in experiment [3], in experiment [4], in [5] and in experiment [7] was inactive. Moreover, the result in [8], in experiment [9] and in experiment [10] was inactive.
With `C(=C(c1ccccc1)c1ccccc1)c1ccccc1`, the outcome in experiment [1], in experiment [2], in [4], in [6], in experiment [7] and in experiment [8] was inactive. Besides, the outcome in experiment [9] and in [10] was inactive. In experiment [3], the AC50 was 4.4 µM (active).
Regarding `O=P(O)(O)OCCC(F)(F)C(F)(F)C(F)(F)C(F)(F)C(F)(F)C(F)(F)F`, the outcome in [1], in [2], in experiment [3], in experiment [4], in experiment [5] and in experiment [7] was inactive. Further, the compound was called inactive in experiment [8], in [9] and in [10].
On to `NC(=O)C(F)(F)C(F)(F)C(F)(F)C(F)(F)F`, for which the result in experiment [1], in experiment [2], in experiment [3], in experiment [4], in [5] and in experiment [7] was inactive. Moreover, the compound was classed as inactive in [8], in experiment [9] and in experiment [10].
For the compound `CCCCOc1ccc(N)cc1`, the outcome in experiment [1], in [2], in experiment [3], in [4], in experiment [5] and in experiment [6] was inactive. The result in experiment [7], in experiment [8], in experiment [9] and in experiment [10] was inactive.
`FC(F)(F)C(F)(F)C(F)(F)C(F)(F)C(F)(F)C(F)(F)CC1CO1` (stereo not drawn): the outcome in [1], in experiment [2], in [3], in experiment [4], in [5] and in experiment [7] was inactive. Also, the compound was called inactive in experiment [8], in experiment [9] and in [10].

One may read the AC50 as the concentration at which the activity in the assay is half-maximal.
